# A selection: hits, their analogues and other compounds. The true share with any hit is near 0.34%.
# uPA generation = qHTS for Inhibitors of Cell Surface uPA Generation | cell surface uPA generation assay, qHTS | Potency, µM (doses to about 38.3 µM), inactives show top-dose activity change, negative = inhibition, most hits filed as inhibitors | 330,000 tested, 0.31% active | AID 540303, 2011; active = well fitted inhibition curve with a large enough effect; inconclusive = small, poorly fitted or top-dose-only effect; inactive = no such curve, though single readings can be large or run the other way; tested in mouse RAW 264.7 cells; note: potency is the fitted concentration of half-maximal effect; % is set by controls: 0 for no effect and ±100 for the full control effect; nearly all actives have a fitted effect of over 55% in size
# miR-21 reporter = qHTS Assay for Modulators of miRNAs and/orActivators of miR-21. HeLa miR-21 FLuc reporter, luciferase, 48 h. Potency, µM (highest dose often 38.3 µM), for inactives: at the top dose activity change, positive = activation, hits mostly activators. 340,000 tested, under 10 active. AID 2288, 2010; active = well fitted curve in the direction sought with a large enough effect; inconclusive = small, poorly fitted or top-dose-only effect, or another doubt; inactive = no such curve, though single readings can be large or run the other way;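 note: % of control where 0% means no effect; miR-21 action dims this reporter so a rising signal means less miR-21 action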
#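 HeLa miR-21-FLuc reporter line, endogenous miR-21; 2000 cells/well in DMEM/10% FBS; compound titration up to ~40uM final, 48 h, 37 degree Celsius; luciferase detection reagent, 15 min lysis, CCD luminescence.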
# TRPML1 ag = qHTS for Agonists of the Human Mucolipin Transient Receptor Potential 1 (TRPML1); Mucolipin-1 (Homo sapiens), Q9GZU1; TRPML1-expressing cells, Ca2+ dye fluorescence, FDSS; activation, % (test concentration not listed); 410,000 tested, 0.12% active; AID 624414, 2012; in the data active = activation above about 50%; inconclusive = mostly about 30% to 49%; note: 0% is about no effect
# Target sequence (Q9GZU1 whole entry, looked up): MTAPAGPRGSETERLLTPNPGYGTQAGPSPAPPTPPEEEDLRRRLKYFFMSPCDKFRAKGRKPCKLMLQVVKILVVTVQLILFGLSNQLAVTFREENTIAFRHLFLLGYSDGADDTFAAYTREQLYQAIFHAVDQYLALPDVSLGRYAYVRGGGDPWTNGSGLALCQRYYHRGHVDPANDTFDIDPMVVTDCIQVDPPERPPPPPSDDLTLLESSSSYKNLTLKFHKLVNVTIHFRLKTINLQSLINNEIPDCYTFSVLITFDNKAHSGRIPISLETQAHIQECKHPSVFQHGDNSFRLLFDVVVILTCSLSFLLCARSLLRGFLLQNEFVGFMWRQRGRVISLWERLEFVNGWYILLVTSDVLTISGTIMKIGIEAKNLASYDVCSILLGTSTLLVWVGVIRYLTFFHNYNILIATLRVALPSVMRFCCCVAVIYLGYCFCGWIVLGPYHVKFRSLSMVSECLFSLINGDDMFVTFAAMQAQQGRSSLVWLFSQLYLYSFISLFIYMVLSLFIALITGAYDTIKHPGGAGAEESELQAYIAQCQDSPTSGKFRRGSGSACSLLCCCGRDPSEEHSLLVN
#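 In this qHTS format, compounds were pin-transferred onto Ca8-dye-loaded TRPML1-DL cells induced with Tet overnight, and intracellular Ca2+ fluorescence was recorded kinetically for 110 s after a 10 s baseline. A subsequent 4uM final 54-4 (EC80) addition followed by a second 110 s read served as the antagonist phase.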
# TRPML1 blocker = qHTS for Inhibitors of the Human Mucolipin Transient Receptor Potential 1 (TRPML1); TRPML1-inducible cells, Ca2+ dye fluorescence, FDSS; stronger effect = lower value; inhibition of EC80 agonist-evoked calcium signal; activity change, negative = inhibition, % (no concentration beside the values); 390,000 tested, 0.02% active; AID 624415, 2012; in the data active = activity change below about -50%; inconclusive = between about -30% and that limit;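 note: stimulus is agonist 54-4 at its EC80 concentration; % is set by controls: 0 for no effect and ±100 for the full control effect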
#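 Calcium fluorescence in TRPML1-DL cells induced overnight with Tet: a 110 s read after compound pin addition, then a 110 s antagonist read after challenge with 54-4 at 4 uM final (EC80).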
# Numbers without * were called inactive; ? = inconclusive; . = no result shown.
SMILES,uPA generation,miR-21 reporter,TRPML1 ag,TRPML1 blocker
COc1cc(OC)cc(-c2cc3ccc(OC)cc3cn2)c1,3.55µM*,.,1.2,-7.9
CC(C)(C)OC(=O)N1CCC(c2c(C(=O)N3CCN(C4CCCCC4)CC3)cnn2-c2ccccc2)CC1,16.1%,-2.8%,-0.3,6.9
CC1(N2CCCCC2)C(=O)c2ccccc2C1=O,-2.1%,0.2%,0.0,12.7
C[N+](C)(C)c1ccc(/C=C2\C=Cc3ccccc32)cc1,.,.,-0.4,.
CC(=O)NC(c1cc(Cl)c2cccnc2c1O)C1CC1 (centres undefined),3.98µM*,.,.,.
Cc1ccc(C)c(N2CCN(C(=O)c3cnn(C(C)(C)C)c3C3CCN(C(=O)OC(C)(C)C)CC3)CC2)c1,.,25.2%,50.8*,-26.1
COc1ccccc1N1CCN(C(=O)c2cnn(-c3cccc(Cl)c3)c2C2CCN(C(=O)OC(C)(C)C)CC2)CC1,.,28.4%,67.2*,-11.9
Cc1ccc(-n2nc(CO)c(C(=O)NC(C)CCCc3ccccc3)n2)cc1C (centres undefined),.,2.9%,4.4,48.8
CSc1ccccc1NC(=O)CN(C1CCCCC1)S(C)(=O)=O,0.3%,-5.5%,0.1,-9.7
CC1CCCN(c2ncnc3c2cnn3-c2ccc(Cl)cc2)C1 (centres undefined),2.24µM*,13.9%,-0.8,-1.9
CC(C)(C)OC(=O)N1CCC(c2c(C(=O)N3CCN(Cc4ccccc4)CC3)cnn2-c2cccc(Cl)c2)CC1,.,19.1%,92.3*,-26.0
CC(C)(CNc1ccc(S(=O)(=O)C(F)(F)F)cc1[N+](=O)[O-])N1CCOCC1,5.6%,-18.8%,0.3,74.1
CC(C)(C)OC(=O)N1CCC(c2c(C(=O)N3CCC(c4ccccc4)C3)cnn2-c2cccc(Cl)c2)CC1 (centres undefined),.,?,56.9*,-9.8
C=CCC1=C/C(=C\c2c(N)n3nc(CC(=O)N4CCCC4)sc3nc2=O)C=C(OC)C1=O,10.2%,-0.2%,68.3*,-10.1
CC(C)(C)OC(=O)NCCCCCc1cn([C@@H](CO)C(=O)NCCCCCCCCCCC(=O)N2CCN(C(=O)OC(C)(C)C)CC2)nn1,11.2µM*,.,2.0,-21.2
CC(=O)NC(c1cc(Cl)c2cccnc2c1O)C(C)C (centres undefined),3.16µM*,.,.,.
COc1ccccc1C(=O)NNC(=S)NC(=O)c1sc2ccccc2c1Cl,-6.7%,-17.0%,?,-11.0
Cc1ccc(C(c2nnnn2C(C)(C)C)N(Cc2ccco2)Cc2cccs2)cc1 (centres undefined),-15.1%,25.3%,60.1*,-9.1
O=C(/C=C/c1ccccc1)CC(O)(c1ccccc1)C(F)(F)F (centres undefined),-13.2%,?,0.6,-6.1
CCOC(=O)[C@@H](C)N(C(=O)OC(C)(C)C)S(=O)(=O)N(Cc1ccccc1)[C@@H](C(=O)OC)C(C)C,.,.,56.5*,.
CN1CCC/C1=C/C=C1\SC(=S)NC1=O,-1.3%,-56.9%,58.1*,-17.6
CC1(S(=O)(=O)O)CC(=O)c2ccccc2C1=O (centres undefined),7.94µM*,?,-0.2,-4.0
CCOC(=O)[C@@H](C)N(C(=O)OC(C)(C)C)S(=O)(=O)N(Cc1ccccc1)[C@H](C(=O)OC)C(C)C,15.8%,.,-0.6,19.2
Cc1c(CN2CCCC(C(=O)Nc3cccc(-n4cccn4)c3)C2)cnn1C (centres undefined),7.94µM*,-0.3%,0.3,6.5
c1ccc(-n2ncc3c(N4CCCCC4)ncnc32)cc1,1.58µM*,?,-0.6,17.0
SMILES,uPA generation,miR-21 reporter,TRPML1 ag,TRPML1 blocker
Cc1ccc(-n2ncc(C(=O)N3CCN(Cc4ccccc4)CC3)c2C2CCN(C(=O)OC(C)(C)C)CC2)cc1,.,-0.3%,1.1,-2.6
COc1ccc(CC2=C(O)c3ccccc3C(=O)C2=O)cc1,-0.4%,-8.5%,-0.6,1.0
COc1ccc2oc(C(=O)Nc3nc4ccccc4[nH]3)c(C)c2c1,3.55µM*,-55.3%,-0.7,5.9
CC(O)COCC1OC2OC3C(COCC(C)O)OC(OC4C(COCC(C)O)OC(OC5C(COCC(C)O)OC(OC6C(COCC(C)O)OC(OC7C(COCC(C)O)OC(OC8C(COCC(C)O)OC(OC1C(OCC(C)O)C2OCC(C)O)C(OCC(C)O)C8OCC(C)O)C(OCC(C)O)C7OCC(C)O)C(OCC(C)O)C6OCC(C)O)C(OCC(C)O)C5OCC(C)O)C(OCC(C)O)C4OCC(C)O)C(OCC(C)O)C3OCC(C)O (centres undefined),.,.,0.0,.
O=c1oc2ccc(Cl)cc2nc1/C=C(\O)c1ccco1,?,-8.8%,0.0,-11.3
Cc1ccc2cccc(O)c2n1,.,.,0.1,.
CC1=Nc2cc(C(=O)O)ccc2Sc2c(C)ccc(C)c21,.,-0.7%,-0.4,-1.3
Cc1csc(C)[n+]1CCC1CCCCC1,.,.,-0.5,.
COc1ccc(Cl)cc1N(C)c1nc(N2CCN(S(=O)(=O)c3ccc(C)cc3)CC2)c2ccccc2n1,.,.,-0.5,.
Cn1cc(CN2CCCC(C(=O)Nc3cccc(-n4cccn4)c3)C2)cn1 (centres undefined),-3.0%,-0.1%,-0.9,-4.2
COC(=O)[C@H](Cc1ccccc1)N(C)S(=O)(=O)c1cccc(S(=O)(=O)N(C)[C@@H](Cc2ccccc2)C(=O)OC)c1,16.3%,14.8%,3.3,23.4
CN([C@@H](C(=O)OC(C)(C)C)c1ccccc1)S(=O)(=O)c1cccc(S(=O)(=O)N(C)[C@@H](C(=O)OC(C)(C)C)c2ccccc2)c1,21.6%,-0.1%,70.5*,-19.1
CN(CC(=O)Nc1ccccc1Sc1ccccc1)C1CCCCC1,7.7%,-6.3%,60.2*,?
CCc1cccc2c(C(O)c3c[nH]c4ccccc34)c[nH]c12 (centres undefined),.,.,12.0,.
OC(Cc1ccc2ccccc2n1)c1ccccc1 (centres undefined),.,.,-0.6,.
Cn1cc(CN2CCCC(C(=O)Nc3ccc(-c4cccc(F)c4)cc3)C2)cn1 (centres undefined),8.91µM*,4.8%,3.3,2.7
Cc1cccc(-n2ncc3c(N4CCCCCC4)ncnc32)c1,.,15.2%,0.1,-1.6
Clc1ccc(-n2ncc3c(NCC4CCCO4)ncnc32)cc1 (centres undefined),10µM*,-59.1%,-0.2,20.4
Cc1nn(C)c(C)c1N1C(=O)c2cccc3c(N)ccc(c23)C1=O,-2.8%,-33.8%,94.0*,-10.9
CC(C)(C)n1ncc2c(=O)n(Cc3c(F)ccc(F)c3Cl)cnc21,.,.,2.7,-4.9
C(=C\c1ccccc1)/C=N/Nc1nc2ccccc2[nH]1,3.98µM*,-25.6%,4.3,-1.2
CC(C)(C)OC(=O)N1CCC(c2c(C(=O)N3CCC(c4ccccc4)C3)cnn2-c2ccc(Cl)cc2)CC1 (centres undefined),.,25.6%,27.9,12.3
Oc1ccc(N=Nc2ccccc2)o1,6.31µM*,28.0%,1.2,-16.2
CCCCCCCN(C(=O)CCl)c1cccc(C)c1,-9.2%,3.2%,0.6,-9.7
COc1cc2c(cc1OC)C(C(=O)Nc1ccccn1)C(c1cccnc1)N(C)C2=O (centres undefined),-2.8%,-3.1%,1.3,-52.4*
